# Test results published in PMC7862700, “An all-to-all approach to the identification of sequence-specific readers for epigenetic DNA modifications on cytosine”.
# Key:
# Experiment in all cases: DAPPL (digital affinity profiling via proximity ligation, sequencing); 10 mM Tris-HCl pH 7.5, 50 mM NaCl, 1 mM DTT, 4% glycerol, room temperature, 30 min; GST-TFs on glutathione beads, 16-mer random dsDNA library, 0.1% formaldehyde crosslink after washing; high values mean tight binding
# [1] = target: T1, FLI1 (Homo sapiens, UniProt Q01543 1-452); conditions: protein: recombinant; tags: N-terminal GST; dsDNA, one strand shown
# T1 sequence: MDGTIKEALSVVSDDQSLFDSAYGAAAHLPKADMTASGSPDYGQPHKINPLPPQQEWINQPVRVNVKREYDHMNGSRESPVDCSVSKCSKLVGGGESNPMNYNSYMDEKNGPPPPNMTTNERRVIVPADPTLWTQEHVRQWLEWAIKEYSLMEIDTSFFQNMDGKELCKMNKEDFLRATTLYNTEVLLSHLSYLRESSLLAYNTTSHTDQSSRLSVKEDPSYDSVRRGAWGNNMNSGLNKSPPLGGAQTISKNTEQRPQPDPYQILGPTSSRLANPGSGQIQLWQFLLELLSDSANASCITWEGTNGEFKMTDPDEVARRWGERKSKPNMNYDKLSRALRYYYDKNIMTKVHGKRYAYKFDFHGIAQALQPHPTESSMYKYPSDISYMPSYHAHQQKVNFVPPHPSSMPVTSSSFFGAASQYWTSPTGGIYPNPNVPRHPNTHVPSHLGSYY
# Summary of the method: (§1)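 After expression in yeast as GST fusions, human transcription factors were bound to glutathione beads, DNA-barcoded and mixed with a tag-only sample. The pools were incubated with 200 nmole of a 16-mer random double-stranded DNA library in Tris/NaCl/DTT/glycerol buffer (30 min, room temperature), washed and crosslinked with 0.1% formaldehyde. Proximity ligation with BsaI/T4 ligase ran for 1 h at 37 °C, before PCR amplification and sequencing on an Illumina NextSeq500. Binding signal is a hexamer's read frequency for a factor divided by its frequency for the tag-only sample.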
# [2] = target: T2, ELK1 (Homo sapiens, UniProt P19419 1-428); conditions: protein: recombinant; tags: N-terminal GST; dsDNA, one strand shown
# T2 sequence: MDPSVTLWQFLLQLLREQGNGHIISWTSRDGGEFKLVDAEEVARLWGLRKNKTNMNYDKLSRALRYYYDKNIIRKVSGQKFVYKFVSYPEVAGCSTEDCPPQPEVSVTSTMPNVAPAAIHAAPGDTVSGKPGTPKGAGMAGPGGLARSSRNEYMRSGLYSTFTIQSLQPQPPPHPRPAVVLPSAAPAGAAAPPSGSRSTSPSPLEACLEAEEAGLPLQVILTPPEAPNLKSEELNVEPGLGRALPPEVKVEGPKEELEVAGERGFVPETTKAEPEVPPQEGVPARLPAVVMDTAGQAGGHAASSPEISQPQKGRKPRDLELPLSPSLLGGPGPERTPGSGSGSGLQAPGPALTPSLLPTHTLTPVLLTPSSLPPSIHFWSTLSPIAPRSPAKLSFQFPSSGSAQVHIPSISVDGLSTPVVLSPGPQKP
# Summary of the method: as §1
# [3] = target: T3, GABPA (Homo sapiens, UniProt Q06546 1-454); conditions: protein: recombinant; tags: N-terminal GST; dsDNA, one strand shown
# T3 sequence: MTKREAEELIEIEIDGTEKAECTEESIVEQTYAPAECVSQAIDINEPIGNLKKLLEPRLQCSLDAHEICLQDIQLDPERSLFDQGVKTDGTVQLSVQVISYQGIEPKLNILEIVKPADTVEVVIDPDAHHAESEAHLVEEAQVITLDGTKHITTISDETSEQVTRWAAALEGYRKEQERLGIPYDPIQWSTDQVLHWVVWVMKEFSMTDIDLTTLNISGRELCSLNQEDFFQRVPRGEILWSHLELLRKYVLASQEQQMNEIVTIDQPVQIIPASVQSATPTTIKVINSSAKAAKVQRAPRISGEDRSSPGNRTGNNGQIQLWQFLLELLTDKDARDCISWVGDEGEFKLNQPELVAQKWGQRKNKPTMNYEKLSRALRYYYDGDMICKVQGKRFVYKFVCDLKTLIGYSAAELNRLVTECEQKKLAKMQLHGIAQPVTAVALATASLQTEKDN
# Summary of the method: as §1
# [4] = target: T4, ERG (Homo sapiens, UniProt P11308 1-479); conditions: protein: recombinant; tags: N-terminal GST; dsDNA, one strand shown
# T4 sequence: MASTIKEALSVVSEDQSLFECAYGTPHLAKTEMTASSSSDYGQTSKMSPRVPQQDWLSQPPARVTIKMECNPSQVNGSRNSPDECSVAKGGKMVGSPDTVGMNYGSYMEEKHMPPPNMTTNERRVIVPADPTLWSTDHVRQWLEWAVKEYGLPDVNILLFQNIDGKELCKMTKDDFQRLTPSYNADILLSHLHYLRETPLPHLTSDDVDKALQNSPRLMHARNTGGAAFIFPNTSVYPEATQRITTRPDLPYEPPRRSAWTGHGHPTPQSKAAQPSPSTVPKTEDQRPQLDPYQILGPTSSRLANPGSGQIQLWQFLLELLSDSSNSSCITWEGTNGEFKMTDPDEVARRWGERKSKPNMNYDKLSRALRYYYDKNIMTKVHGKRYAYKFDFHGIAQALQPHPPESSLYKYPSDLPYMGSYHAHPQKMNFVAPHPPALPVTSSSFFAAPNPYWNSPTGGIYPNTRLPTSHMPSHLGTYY
# Summary of the method: as §1
# [5] = target: ELF1 (Homo sapiens, UniProt P32519 1-619); conditions: protein: recombinant; tags: N-terminal GST; dsDNA, one strand shown
# Summary of the method: as §1
# [6] = target: T5, EHF (Homo sapiens, UniProt Q9NZC4 1-300); conditions: protein: recombinant; tags: N-terminal GST; dsDNA, one strand shown
# T5 sequence: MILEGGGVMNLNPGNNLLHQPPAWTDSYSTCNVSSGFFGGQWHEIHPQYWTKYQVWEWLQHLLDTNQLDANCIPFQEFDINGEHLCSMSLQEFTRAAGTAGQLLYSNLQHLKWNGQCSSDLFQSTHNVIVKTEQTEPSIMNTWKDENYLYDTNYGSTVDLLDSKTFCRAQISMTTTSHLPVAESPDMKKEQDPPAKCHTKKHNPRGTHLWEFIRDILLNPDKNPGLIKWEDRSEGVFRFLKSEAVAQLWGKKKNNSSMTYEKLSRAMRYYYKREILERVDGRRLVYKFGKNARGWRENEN
# Summary of the method: as §1
# [7] = target: SPI1 (Homo sapiens, UniProt P17947 1-270); conditions: protein: recombinant; tags: N-terminal GST; dsDNA, one strand shown
# Summary of the method: as §1
# [8] = target: SPIB (Homo sapiens, UniProt Q01892 1-262); conditions: protein: recombinant; tags: N-terminal GST; dsDNA, one strand shown
# Summary of the method: as §1
# [9] = target: T6, ELK3 (Homo sapiens, UniProt P41970 1-407); conditions: protein: recombinant; tags: N-terminal GST; dsDNA, one strand shown
# T6 sequence: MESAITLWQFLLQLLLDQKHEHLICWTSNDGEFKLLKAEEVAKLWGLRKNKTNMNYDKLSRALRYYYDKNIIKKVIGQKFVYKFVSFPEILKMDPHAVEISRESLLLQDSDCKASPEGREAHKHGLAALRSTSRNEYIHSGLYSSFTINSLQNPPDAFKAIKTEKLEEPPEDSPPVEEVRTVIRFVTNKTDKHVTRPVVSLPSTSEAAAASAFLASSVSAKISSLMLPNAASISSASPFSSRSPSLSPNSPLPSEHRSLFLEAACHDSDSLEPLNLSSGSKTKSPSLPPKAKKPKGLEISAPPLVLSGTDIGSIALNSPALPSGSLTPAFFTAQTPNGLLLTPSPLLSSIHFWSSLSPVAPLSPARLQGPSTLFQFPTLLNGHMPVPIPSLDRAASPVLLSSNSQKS
# Summary of the method: as §1
# [10] = target: T7, FEV (Homo sapiens, UniProt Q99581 1-238); conditions: protein: recombinant; tags: N-terminal GST; dsDNA, one strand shown
# T7 sequence: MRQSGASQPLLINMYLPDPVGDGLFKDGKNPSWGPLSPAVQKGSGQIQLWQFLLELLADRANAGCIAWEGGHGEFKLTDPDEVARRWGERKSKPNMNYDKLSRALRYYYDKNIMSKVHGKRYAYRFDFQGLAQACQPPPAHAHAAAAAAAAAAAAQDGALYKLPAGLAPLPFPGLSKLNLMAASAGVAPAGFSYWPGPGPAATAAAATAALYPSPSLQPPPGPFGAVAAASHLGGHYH
# Summary of the method: as §1
# [11] = target: ETV5 (Homo sapiens, UniProt P41161 1-510); conditions: protein: recombinant; tags: N-terminal GST; dsDNA, one strand shown
# Summary of the method: as §1
# [12] = target: HSF1 (Homo sapiens, UniProt Q00613 1-529); conditions: protein: recombinant; tags: N-terminal GST; chain copies: 3; dsDNA, one strand shown
# Summary of the method: as §1
# [13] = target: T8, SPIC (Homo sapiens, UniProt Q8N5J4 1-248); conditions: protein: recombinant; tags: N-terminal GST; dsDNA, one strand shown
# T8 sequence: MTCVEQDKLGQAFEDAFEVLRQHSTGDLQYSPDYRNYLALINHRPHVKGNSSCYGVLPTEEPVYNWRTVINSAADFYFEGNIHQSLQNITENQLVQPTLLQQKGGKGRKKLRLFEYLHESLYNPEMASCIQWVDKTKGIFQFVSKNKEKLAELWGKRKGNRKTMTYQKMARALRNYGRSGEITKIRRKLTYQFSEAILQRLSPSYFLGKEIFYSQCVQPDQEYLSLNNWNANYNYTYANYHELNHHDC
# Summary of the method: as §1
# [14] = target: ELF4 (Homo sapiens, UniProt Q99607 1-663); conditions: protein: recombinant; tags: N-terminal GST; dsDNA, one strand shown
# Summary of the method: as §1
# [15] = target: T9, ELK4 (Homo sapiens, UniProt P28324-2 1-405); conditions: protein: recombinant; tags: N-terminal GST; dsDNA, one strand shown
# T9 sequence: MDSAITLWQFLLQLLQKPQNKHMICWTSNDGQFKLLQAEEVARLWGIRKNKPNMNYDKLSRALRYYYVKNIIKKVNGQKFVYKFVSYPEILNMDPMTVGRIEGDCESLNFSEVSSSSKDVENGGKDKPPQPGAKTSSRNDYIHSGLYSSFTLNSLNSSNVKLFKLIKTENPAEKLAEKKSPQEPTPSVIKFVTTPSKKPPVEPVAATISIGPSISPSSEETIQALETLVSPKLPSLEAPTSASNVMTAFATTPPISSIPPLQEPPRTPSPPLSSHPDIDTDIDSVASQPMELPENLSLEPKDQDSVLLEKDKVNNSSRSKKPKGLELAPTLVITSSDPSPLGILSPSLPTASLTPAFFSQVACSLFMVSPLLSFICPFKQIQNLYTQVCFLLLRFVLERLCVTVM
# Summary of the method: as §1
# [16] = target: T10, ETV2 (Homo sapiens, UniProt O00321 1-342); conditions: protein: recombinant; tags: N-terminal GST; dsDNA, one strand shown
# T10 sequence: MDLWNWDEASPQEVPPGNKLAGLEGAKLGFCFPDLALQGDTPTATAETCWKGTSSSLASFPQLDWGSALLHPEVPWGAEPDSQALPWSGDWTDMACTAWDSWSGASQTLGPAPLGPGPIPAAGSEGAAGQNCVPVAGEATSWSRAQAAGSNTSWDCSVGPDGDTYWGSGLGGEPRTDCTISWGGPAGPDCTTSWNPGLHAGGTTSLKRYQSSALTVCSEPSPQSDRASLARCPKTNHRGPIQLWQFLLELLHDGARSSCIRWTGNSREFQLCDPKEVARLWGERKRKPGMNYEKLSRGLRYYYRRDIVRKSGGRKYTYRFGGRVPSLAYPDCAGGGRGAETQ
# Summary of the method: as §1
# [17] = target: T11, ELF3 (Homo sapiens, UniProt P78545 1-371); conditions: protein: recombinant; tags: N-terminal GST; dsDNA, one strand shown
# T11 sequence: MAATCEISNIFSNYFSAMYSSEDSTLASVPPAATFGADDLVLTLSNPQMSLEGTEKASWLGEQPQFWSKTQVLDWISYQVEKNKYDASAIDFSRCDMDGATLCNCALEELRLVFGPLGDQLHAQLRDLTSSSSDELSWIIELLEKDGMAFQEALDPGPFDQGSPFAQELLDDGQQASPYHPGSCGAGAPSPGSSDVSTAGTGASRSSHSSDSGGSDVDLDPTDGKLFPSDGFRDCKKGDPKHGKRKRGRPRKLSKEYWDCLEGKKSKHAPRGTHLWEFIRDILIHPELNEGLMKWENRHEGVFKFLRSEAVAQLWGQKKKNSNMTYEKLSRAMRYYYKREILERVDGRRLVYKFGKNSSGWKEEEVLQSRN
# Summary of the method: as §1
# [18] = target: CRX (Homo sapiens, UniProt O43186 1-299); conditions: protein: recombinant; tags: N-terminal GST; dsDNA, one strand shown
# Summary of the method: as §1
# [19] = target: ETV1 (Homo sapiens, UniProt P50549 1-477); conditions: protein: recombinant; tags: N-terminal GST; dsDNA, one strand shown
# Summary of the method: as §1
# CRX, sequence (O43186 whole entry): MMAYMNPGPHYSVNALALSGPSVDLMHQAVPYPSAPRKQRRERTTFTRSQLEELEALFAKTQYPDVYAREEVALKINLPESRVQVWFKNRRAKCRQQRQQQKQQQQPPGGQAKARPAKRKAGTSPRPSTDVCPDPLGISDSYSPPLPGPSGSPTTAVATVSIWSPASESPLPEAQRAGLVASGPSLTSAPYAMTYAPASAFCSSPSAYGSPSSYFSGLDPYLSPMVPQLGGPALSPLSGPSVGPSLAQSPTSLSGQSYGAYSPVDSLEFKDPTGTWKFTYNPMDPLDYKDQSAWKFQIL
# ETV1, sequence (P50549 whole entry): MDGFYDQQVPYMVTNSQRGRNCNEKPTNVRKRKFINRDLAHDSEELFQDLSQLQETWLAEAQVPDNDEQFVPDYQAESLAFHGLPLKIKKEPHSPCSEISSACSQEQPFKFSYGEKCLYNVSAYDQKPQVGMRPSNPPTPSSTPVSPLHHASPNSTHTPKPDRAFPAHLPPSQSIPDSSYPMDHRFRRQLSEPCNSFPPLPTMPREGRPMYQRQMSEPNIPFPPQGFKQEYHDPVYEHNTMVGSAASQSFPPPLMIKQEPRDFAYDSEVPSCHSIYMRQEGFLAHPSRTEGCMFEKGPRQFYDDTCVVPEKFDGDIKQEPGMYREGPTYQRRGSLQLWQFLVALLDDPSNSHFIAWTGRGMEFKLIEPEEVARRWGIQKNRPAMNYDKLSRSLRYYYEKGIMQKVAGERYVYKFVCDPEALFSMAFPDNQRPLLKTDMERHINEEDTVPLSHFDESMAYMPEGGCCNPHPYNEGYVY
# SPIB, sequence (Q01892 whole entry): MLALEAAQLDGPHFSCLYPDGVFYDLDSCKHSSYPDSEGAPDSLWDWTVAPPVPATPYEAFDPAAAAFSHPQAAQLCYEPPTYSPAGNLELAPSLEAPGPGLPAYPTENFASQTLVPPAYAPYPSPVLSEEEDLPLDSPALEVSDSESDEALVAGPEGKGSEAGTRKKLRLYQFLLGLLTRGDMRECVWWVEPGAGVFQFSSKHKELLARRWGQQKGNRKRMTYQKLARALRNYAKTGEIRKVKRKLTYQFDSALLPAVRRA
# ELF1, sequence (P32519 whole entry): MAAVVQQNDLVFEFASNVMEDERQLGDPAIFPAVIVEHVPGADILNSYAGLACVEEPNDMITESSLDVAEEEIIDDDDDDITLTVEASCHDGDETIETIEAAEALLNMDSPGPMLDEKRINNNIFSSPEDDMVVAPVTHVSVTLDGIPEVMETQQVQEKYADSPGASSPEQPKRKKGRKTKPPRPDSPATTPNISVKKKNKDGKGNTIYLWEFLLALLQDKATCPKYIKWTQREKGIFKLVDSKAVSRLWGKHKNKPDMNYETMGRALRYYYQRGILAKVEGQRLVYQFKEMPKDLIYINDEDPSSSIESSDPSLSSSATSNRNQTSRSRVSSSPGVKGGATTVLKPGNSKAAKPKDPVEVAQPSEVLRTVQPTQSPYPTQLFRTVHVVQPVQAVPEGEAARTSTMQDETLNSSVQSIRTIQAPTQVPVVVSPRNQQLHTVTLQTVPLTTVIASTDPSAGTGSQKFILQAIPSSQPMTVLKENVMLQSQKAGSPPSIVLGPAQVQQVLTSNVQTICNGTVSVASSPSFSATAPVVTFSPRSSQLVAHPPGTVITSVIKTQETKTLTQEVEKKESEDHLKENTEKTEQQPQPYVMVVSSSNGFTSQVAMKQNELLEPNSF
# ETV5, sequence (P41161 whole entry): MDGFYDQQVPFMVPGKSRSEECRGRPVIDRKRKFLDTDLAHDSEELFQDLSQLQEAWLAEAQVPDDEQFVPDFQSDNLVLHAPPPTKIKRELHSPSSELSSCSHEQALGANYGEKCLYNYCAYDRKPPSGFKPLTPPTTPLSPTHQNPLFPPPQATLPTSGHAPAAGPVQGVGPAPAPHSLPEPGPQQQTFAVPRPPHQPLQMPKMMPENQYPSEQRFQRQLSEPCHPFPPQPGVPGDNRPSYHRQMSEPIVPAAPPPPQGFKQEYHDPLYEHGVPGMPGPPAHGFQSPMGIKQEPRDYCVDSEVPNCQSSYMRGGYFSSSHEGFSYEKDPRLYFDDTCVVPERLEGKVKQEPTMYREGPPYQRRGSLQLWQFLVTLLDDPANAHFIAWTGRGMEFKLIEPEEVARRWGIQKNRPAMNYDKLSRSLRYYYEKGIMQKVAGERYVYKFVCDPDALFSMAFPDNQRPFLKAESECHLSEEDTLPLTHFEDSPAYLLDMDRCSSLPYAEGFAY
# HSF1, sequence (Q00613 whole entry): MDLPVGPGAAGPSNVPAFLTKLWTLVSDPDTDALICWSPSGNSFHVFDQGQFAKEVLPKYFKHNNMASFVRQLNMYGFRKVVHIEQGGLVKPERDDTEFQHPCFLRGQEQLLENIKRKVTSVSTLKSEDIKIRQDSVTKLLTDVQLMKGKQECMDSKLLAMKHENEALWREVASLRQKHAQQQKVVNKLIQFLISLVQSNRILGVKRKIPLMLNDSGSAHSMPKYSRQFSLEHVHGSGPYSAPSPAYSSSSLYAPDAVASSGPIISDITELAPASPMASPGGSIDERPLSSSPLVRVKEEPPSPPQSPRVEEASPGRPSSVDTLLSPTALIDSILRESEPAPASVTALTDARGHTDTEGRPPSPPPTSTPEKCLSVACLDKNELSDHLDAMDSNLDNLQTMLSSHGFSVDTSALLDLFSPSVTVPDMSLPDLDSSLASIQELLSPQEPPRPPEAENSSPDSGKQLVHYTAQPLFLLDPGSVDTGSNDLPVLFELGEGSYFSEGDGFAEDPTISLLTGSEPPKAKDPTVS
# ELF4, sequence (Q99607 whole entry): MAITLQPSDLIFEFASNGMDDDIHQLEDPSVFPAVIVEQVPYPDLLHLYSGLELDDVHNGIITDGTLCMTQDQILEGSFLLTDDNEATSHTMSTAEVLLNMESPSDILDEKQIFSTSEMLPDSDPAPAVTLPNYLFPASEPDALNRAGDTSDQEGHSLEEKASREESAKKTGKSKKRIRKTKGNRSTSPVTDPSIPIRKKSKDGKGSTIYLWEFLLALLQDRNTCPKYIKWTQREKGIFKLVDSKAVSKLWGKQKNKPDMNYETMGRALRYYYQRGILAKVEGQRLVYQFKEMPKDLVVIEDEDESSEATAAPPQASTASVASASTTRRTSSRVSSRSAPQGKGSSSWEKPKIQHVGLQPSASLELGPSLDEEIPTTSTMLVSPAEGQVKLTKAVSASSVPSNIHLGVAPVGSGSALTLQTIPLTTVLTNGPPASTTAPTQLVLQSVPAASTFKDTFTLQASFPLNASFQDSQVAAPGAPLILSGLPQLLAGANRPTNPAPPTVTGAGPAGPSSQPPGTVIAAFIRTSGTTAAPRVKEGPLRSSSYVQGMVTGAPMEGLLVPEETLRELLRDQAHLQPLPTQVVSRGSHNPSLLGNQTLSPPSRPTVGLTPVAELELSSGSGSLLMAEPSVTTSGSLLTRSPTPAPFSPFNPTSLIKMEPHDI
sequence,measurement,setting,value
AGCTTT,binding signal,[1],"1.21 fold enrichment (6-mer frequency, TF over GST control)"
same,binding signal,[2],"1.2 fold enrichment (6-mer frequency, TF over GST control)"
same,binding signal,[3],"1.13 fold enrichment (6-mer frequency, TF over GST control)"
same,binding signal,[4],"1.12 fold enrichment (6-mer frequency, TF over GST control)"
same,binding signal,[5],"1.2 fold enrichment (6-mer frequency, TF over GST control)"
same,binding signal,[6],"1.11 fold enrichment (6-mer frequency, TF over GST control)"
same,binding signal,[7],"1.16 fold enrichment (6-mer frequency, TF over GST control)"
same,binding signal,[8],"1.04 fold enrichment (6-mer frequency, TF over GST control)"
same,binding signal,[9],"1.13 fold enrichment (6-mer frequency, TF over GST control)"
same,binding signal,[10],"1.08 fold enrichment (6-mer frequency, TF over GST control)"
same,binding signal,[11],"1.18 fold enrichment (6-mer frequency, TF over GST control)"
same,binding signal,[12],"1.43 fold enrichment (6-mer frequency, TF over GST control)"
same,binding signal,[13],"1.03 fold enrichment (6-mer frequency, TF over GST control)"
same,binding signal,[14],"1.15 fold enrichment (6-mer frequency, TF over GST control)"
same,binding signal,[15],"1.28 fold enrichment (6-mer frequency, TF over GST control)"
same,binding signal,[16],"1.23 fold enrichment (6-mer frequency, TF over GST control)"
same,binding signal,[17],"1.45 fold enrichment (6-mer frequency, TF over GST control)"
same,binding signal,[18],"1.81 fold enrichment (6-mer frequency, TF over GST control)"
same,binding signal,[19],"1.1 fold enrichment (6-mer frequency, TF over GST control)"
